p53null 32C tox – selectivity test: cytotoxicity in p53 null cells, permissive temperature | Potency, µM (top dose mostly 46.1 µM), without a hit: at the highest dose activity change, negative = cytotoxicity, usual class: cytotoxic | H1299-neo p53 null cells, ATP luminescence, 24 h, 32C | hit rate 0.62% among 55,000;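 further: 0% = DMSO only and -100% = full killing by 100 µM tamoxifen; nearly all actives have a fitted effect of over 55% in size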
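Luminescent ATP readout gave cell viability of p53-null H1299-neo cells after a 24 h compound exposure at the permissive 32C. Titrations ran up to 46 uM, and AC50s were fitted with the standard Hill equation.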
p53null 39C kill – p53 null cell cytotoxicity, nonpermissive temperature | Potency, µM (titrated, usually from 46.1 µM), for inactives: top-dose activity, negative = cell killing, usual class: cytotoxic | H1299 p53-null (neo) cells, 39C, ATPlite viability, 24 h | hit rate 0.97% among 55,000;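 further: 0% = DMSO only and -100% = full killing by 100 µM tamoxifen; nearly all actives have a fitted effect of over 50% in size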
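Concentration-response (up to 46 uM) was run for 24 h at the nonpermissive 39C on H1299-p53A138V or H1299-neo cells. ATP content was measured with ATPlite luminescence. AC50 values were Hill-modeled after normalizing between DMSO and 100 uM tamoxifen killing.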
pS6 MEF inh – mTORC1 pathway inhibition measured by phospho-rpS6 | hit rate 0.78% among 44,000 | AID 493208 | Tsc2-/- p53-/- MEF, phospho-rpS6 immunofluorescence/PI, 24 h | Potency, µM (top dose mostly 38.3 µM), for the others: at the top dose activity change, negative = inhibition, actives largely listed as inhibitors;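 further: plate controls were DMSO for no effect and rapamycin for full effect; nearly all actives have a fitted effect of over 50% in size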
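Plate MEFs (Tsc2-/-, p53-/-, empty vector) in DMEM/10% FBS; after 24 h add compound, incubate 24 h at 37 degree Celsius; fix in PFA/TX-100, block, stain phospho-rpS6 and 10 uM PI; scan at 488 nm; report % positive cells.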
S16 viability – S16 Schwann cell cytotoxicity; AID 1508642; S16 Pmp22-F2sN Schwann cells viability, CellTiter-Glo, 24 h; hit rate 0.48% among 43,000; Potency, µM (highest dose often 57.5 µM), for inactives: at the highest dose activity change, negative = cytotoxicity, most hits filed as cytotoxic; further: nearly all actives have a fitted effect of over 65% in size
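Rat S16 Schwann reporter line, 24 h treatment with library compounds delivered at 23 nL per well. Cell viability by CellTiter-Glo luminescence.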
PMP22 txn prim – PMP22 gene transcription modulation; Potency, µM (series often up to 57.5 µM), without a hit: top-dose activity change, negative = inhibition, actives largely listed as inhibitors; AID 1508649; hit rate 2% among 43,000; S16 Pmp22-F2sN Schwann cells (luciferase reporters placed in the Pmp22 gene), FLuc/NLuc coincidence luminescence, 24 h; active means clear falling dose curves in both reporters; inconclusive means both reporters move, but less clearly or upward; inactive means either reporter flat; the % is the NLuc reporter signal
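S16 Schwann cells carrying FLuc/NLuc coincidence reporter in the Pmp22 3' UTR treated with compound 24 h at 37C; FLuc then NLuc luminescence read sequentially by dual-luciferase reagents.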
* = called active by the depositor; ? = inconclusive; nt = no result shown; [ ] = remark or other dose. Hits are enriched below; roughly 3.2% of the tested compounds scored in any of these assays. Unless noted, the call rests on the fitted dose curve; in most records, active means well fitted curve in the direction sought with a large enough effect; inconclusive means small, poorly fitted or top-dose-only effect, or another doubt; inactive means no such curve, though single readings can be large; an effect the other way counts as inactive or inconclusive. Unless noted, on the % scale 0 is the no-effect control and ±100 the full control effect; potency means the concentration at half of the fitted maximal effect.

SMILES	p53null 32C tox	p53null 39C kill	pS6 MEF inh	S16 viability	PMP22 txn prim
CCOc1ccc(Nc2nc(-c3cccc(Cl)c3)c3c(n2)-c2ccccc2OC3)cc1	?	?	2.3µM*	1%	-4%
CCc1ccccc1NS(=O)(=O)c1ccc(-c2coc(C)n2)cc1	7.1µM*	10%	-20%	-26%	-48%
COc1ccc(C(=O)N2CCC(C(=O)Nc3ccccc3Cl)CC2)cc1	0%	-2%	-3%	12%	-3%
Cc1cn2c(=O)cc(COC(=O)c3cccc(NC(=O)c4ccccc4Cl)c3)nc2s1	5%	-2%	6%	-1%	-3%
Cc1ccc(NC(=O)/C=C/c2ccccc2)c(Br)c1	-22%	-28%	18%	20%	-17%
O=C(NCCC1=CCCCC1)c1ccc2c(c1)N(Cc1ccc(F)cc1)C(=O)c1ccccc1S2(=O)=O	-7%	0%	2%	-11%	-29%
O=C(NCCc1ccccc1)c1ccc(Cn2c(SCc3ccccc3)nc3cccnc32)cc1	-24%	?	?	-1%	9%
FC(F)(F)c1cccc(Nc2nc3nonc3nc2Nc2ccc(Cl)cc2)c1	?	13µM*	?	8.9µM*	5.6µM*
Cc1c(Cl)ccc2sc(N3CCN(C(=O)CCS(=O)(=O)c4ccc(F)cc4)CC3)nc12	3%	30%	-19%	?	12µM*
Cc1cc(C)cc(NC(=O)Cn2c(=O)oc3cc(S(=O)(=O)N4CCCC4)ccc32)c1	10%	-14%	-9%	16%	-27%
Cc1cccc(N2CCN(C(=O)c3ccc4c(c3)c(C)c(C)n4C)CC2)c1C	-2%	-14%	-4%	0%	-18%
COc1ccccc1Nc1nn2c(=O)c3ccc(C(=O)NCc4ccc(F)cc4)cc3nc2s1	-12%	4µM*	-10%	14µM*	4.6µM*
CCOC(=O)N1CCc2c(sc3c2c(=O)n(-c2ccc(Cl)cc2)c(=O)n3CC(=O)Nc2ccccc2)C1	0%	5%	1%	13µM*	?
Cc1ccc(-n2ncc(C(=O)NCCN3CCCC3)c2C2CCN(C(=O)OC(C)(C)C)CC2)cc1	4%	0%	0%	-3%	?
O=c1cc(-c2ccccc2)nc(SCc2nc(-c3cccc(C(F)(F)F)c3)no2)[nH]1	0%	9%	0%	-2%	-7%
CCc1ccc(CNC(=O)C2CCCN(c3nnc(C)c4c(C)n(-c5ccccc5)nc34)C2)cc1 (stereo unspecified)	-24%	16µM*	-3%	?	?
CC1(C)CC(=O)c2sc(NC(=O)c3cccs3)nc2C1	2.2µM*	1.1µM*	nt	nt	nt
O=C(NCCSc1c(-c2ccc(Cl)cc2)[nH]c2ccccc12)c1ccc(S(=O)(=O)N2CCOCC2)cc1	15%	18%	-12%	?	-11%
COc1ccccc1Nc1c2c(nc3ccc(NC(=O)c4cccc(OC)c4OC)cc13)CCCC2	-22%	14%	16µM*	?	?
CCOC(=O)c1cccc(NS(=O)(=O)c2cc(Br)cc3c2N(C(=O)C2CC2)CC3)c1	15%	16%	0%	0%	?
Cc1ccc2scc(N3CCCCC3)c(=O)c2c1	10µM*	13µM*	-1%	-1%	-19%
CSc1ccc(CNC(=O)Cn2nc(N3CCN(c4ccccc4)CC3)ccc2=O)cc1	-7%	?	-6%	18%	3%
CCCCNc1oc(-c2ccc(COc3ccc(OC)cc3)o2)nc1C#N	-3%	7%	-8%	-2%	-26%
Cc1ccccc1OCC(=O)Nc1ccc2nc(SCC(=O)N3CCCC3)sc2c1	?	-16%	-1%	0%	-1%
Cc1ccc(C)c(Cn2c(SCC(=O)NCc3ccccc3)nc3ccccc32)c1	3%	27%	0%	?	?
Cc1ccc(NC(=O)N2CCC(N3CCN(Cc4ccccc4)C(=O)C3=O)CC2)cc1Cl	-2%	3%	-12%	-1%	2%
COC(=O)Cc1c(C)nc2nc(-c3ccc(C)cc3)[nH]n2c1=O	10µM*	?	-11%	0%	-5%
O=S1(=O)N=C(Nc2nc3c(s2)CCCC3)c2ccccc21	11µM*	5.6µM*	nt	nt	nt
CC(C)Cn1c(-c2cccc(Br)c2)nc2ccccc21	16%	-3%	0%	-16%	?
Cc1cc(C)cc(NC(=O)CCc2nnc3n(C)c(=O)c4sccc4n23)c1	-2%	13%	-7%	4%	-12%
